The source of these data is PubChem BioAssay (NCI).

Compounds without any hit were thinned out: in the full panel of roughly 83,000, 20% have a hit.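 Values shown are percent growth following 48 h exposure of cells in 96-well plates to a single concentration of compound; below 10 was considered active.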 Unmarked numbers belong to inactive results. Activity calls are given as the source filed them.

Some test systems named below: DU-145 prostate; K-562 leukemia; MALME-3M melanoma; MDA-MB-231 breast; RXF 393 renal; SF-268 CNS; SF-295 CNS; SF-539 CNS; UACC-257 melanoma; M14 melanoma.
Holding throughout (experiment): NCI-60 one-dose screen, 48 h (100 = growth as untreated, 0 = no growth, -100 = all killed)
Holding throughout (conditions): 10 µM unless noted

For `C=C1C(=O)O[C@H]2[C@H]1CCC(/C=N/c1ncc(Br)cc1N)=C\CC[C@@]1(C)O[C@@H]21`, the growth with DU-145 prostate is 15.5%; in the assay on K-562 leukemia, 2.64% (active); in the assay with MALME-3M melanoma, -9.18% (active); in the assay with MDA-MB-231 breast, -15.5% (active); in the assay on RXF 393 renal, -79.3% (active); in the assay on SF-268 CNS, 52.5%. For the same compound, the growth with SF-295 CNS is 70.3%; in the assay with SF-539 CNS it was 25.8%; in the assay on UACC-257 melanoma, 22%; in the assay on M14 melanoma, -12.4% (active).
As to `COc1ccc(C2C(c3ccccc3)C(=O)N2c2cc(OC)c(OC)c(OC)c2)cc1I` (stereo not given), the growth in the assay on DU-145 prostate is 7.36% (active); in the assay on K-562 leukemia it was 6.76% (active); in the assay with MALME-3M melanoma it was 80.1%; in the assay with MDA-MB-231 breast it was 23.3%; in the assay with RXF 393 renal, 24.2%; in the assay on SF-268 CNS, 34.9%. Moreover, the growth with SF-295 CNS was 17.9%; in the assay on SF-539 CNS, 1.87% (active); in the assay on UACC-257 melanoma it was 47.9%; in the assay on M14 melanoma, 8.46% (active).
`CCc1ccc(OCc2ccccc2C(=O)Nc2ccc3nc(C)cc(N)c3c2)cc1`: the growth was -96.3% (active) in the assay with DU-145 prostate; -68% (active) in the assay on K-562 leukemia; -86.4% (active) in the assay with MALME-3M melanoma; -82.4% (active) in the assay on MDA-MB-231 breast; -84.5% (active) in the assay with RXF 393 renal; -82.5% (active) with SF-268 CNS. The growth with SF-295 CNS is -92% (active); with SF-539 CNS, -97.5% (active); in the assay with UACC-257 melanoma, -79.7% (active); in the assay with M14 melanoma it was -93.6% (active).
In the case of `C=C1C(=O)O[C@H]2[C@H]1CC/C(C=Nc1c(N)cc(F)cc1Br)=C\CC[C@@]1(C)O[C@@H]21`, the growth in the assay with DU-145 prostate is 55.2%; in the assay on K-562 leukemia, 20.3%; in the assay with MALME-3M melanoma it was 99.5%; in the assay with MDA-MB-231 breast, 65.1%; with RXF 393 renal it was 66.3%; in the assay with SF-268 CNS it was 83.1%. Besides, the growth with SF-295 CNS is 99.7%; in the assay on SF-539 CNS, 86.9%; in the assay with UACC-257 melanoma, 81.9%; with M14 melanoma it was 66.2%.
Turning to `CC(=O)Nc1ccc2c(c1)Cc1cc(F)ccc1-2`, the growth in the assay with DU-145 prostate was 96.4%; in the assay with K-562 leukemia it was 91.4%; in the assay with MALME-3M melanoma, 104%; in the assay on MDA-MB-231 breast, 101%; in the assay on RXF 393 renal, 117%; with SF-268 CNS, 80.7%. The growth in the assay with SF-295 CNS was 101%; in the assay with SF-539 CNS, 97%; in the assay with UACC-257 melanoma, 99.7%; in the assay on M14 melanoma, 110%.
On to `C#C[C@@]1(O)[C@@H](CO)O[C@@H](n2cc(-c3ccco3)c3c(N)ncnc32)[C@@H]1O`, for which the growth is 67.9% in the assay on DU-145 prostate; 86.1% in the assay on K-562 leukemia; 59.4% in the assay with MALME-3M melanoma; 102% with MDA-MB-231 breast; 80.9% with RXF 393 renal; 83% with SF-268 CNS. Further, the growth in the assay with SF-295 CNS was 76.9%; in the assay with SF-539 CNS, 46%; in the assay with UACC-257 melanoma, 89.3%; in the assay with M14 melanoma, 69.9%.
For `COc1cc(NC(=O)c2cc(O)c(C/C=C(\C)CCC=C(C)C)c(O)c2)cc2c1O[C@]1(C)CC[C@@H](O)C(C)(C)[C@H]1C2`, the growth in the assay with DU-145 prostate is 20.3%; in the assay with K-562 leukemia, 0.252% (active); in the assay with MALME-3M melanoma, -18.5% (active); with MDA-MB-231 breast, -33.7% (active); with RXF 393 renal, -38.7% (active); with SF-268 CNS it was 15.7%. The growth with SF-295 CNS was -8.51% (active); in the assay with SF-539 CNS it was -51.2% (active); in the assay on UACC-257 melanoma, 34.4%; in the assay with M14 melanoma it was -15.4% (active).
On to `OCCNc1nc(NCCO)nc(Nc2ccc(C3=NN(c4ccc(Cl)cc4)C(c4ccc(Cl)cc4)C3)cc2)n1` (stereo not given), for which the growth in the assay on DU-145 prostate was 51.9%; in the assay with K-562 leukemia, 13.3%; with MALME-3M melanoma it was 70.1%; in the assay on MDA-MB-231 breast, 63.7%; in the assay on RXF 393 renal, -26.1% (active); in the assay with SF-268 CNS, 53%. For the same compound, the growth is 12.2% with SF-295 CNS, 36.6% with SF-539 CNS, 72.9% with UACC-257 melanoma and 63.9% in the assay with M14 melanoma.
Turning to `O=C1C(=O)c2c(nc3ccc(Br)cn23)-c2ccccc21`, the growth was -100% (active) in the assay with DU-145 prostate; -59.8% (active) with K-562 leukemia; -97.9% (active) with MALME-3M melanoma; -20.1% (active) in the assay on MDA-MB-231 breast; -94.1% (active) in the assay on RXF 393 renal; -71.7% (active) in the assay with SF-268 CNS. Also, the growth in the assay on SF-295 CNS was -100% (active); with SF-539 CNS it was -99.1% (active); in the assay with UACC-257 melanoma it was -99% (active); in the assay with M14 melanoma, -92.9% (active).
Regarding `COc1cc(/C=C/CO)cc(OC)c1O[C@@H]1O[C@H](CO)[C@@H](O)[C@H](O)[C@H]1O`, the growth with DU-145 prostate is 110%; with K-562 leukemia it was 96.6%; in the assay with MALME-3M melanoma it was 102%; in the assay on MDA-MB-231 breast, 90.2%; with RXF 393 renal, 100%; in the assay with SF-268 CNS, 102%. Further, the growth with SF-295 CNS is 98.7%; with SF-539 CNS, 105%; with UACC-257 melanoma, 96.3%; in the assay with M14 melanoma, 104%.
Consider `Cc1cc(Cl)cc(CN(Cc2ccccc2)Cc2c(O)ccc3ccccc23)c1O`, for which the growth in the assay with DU-145 prostate was 98.1%; in the assay with K-562 leukemia, 101%; in the assay on MALME-3M melanoma, 96.7%; in the assay on MDA-MB-231 breast it was 100%; in the assay on RXF 393 renal, 109%; in the assay on SF-268 CNS it was 90.8%. Besides, the growth with SF-295 CNS was 104%; with SF-539 CNS, 103%; in the assay with UACC-257 melanoma it was 100%; in the assay on M14 melanoma, 104%.
Turning to `C/C(=C\c1cnc(C)s1)[C@@H]1C[C@@H]2O[C@@H]2CCC[C@H](C)[C@H](O)[C@@H](C)C(=O)C(C)(C)[C@@H](O)CC(=O)O1`, the growth in the assay with DU-145 prostate was 2.1% (active); in the assay on K-562 leukemia, 11.8%; in the assay with MALME-3M melanoma, 54.6%; with MDA-MB-231 breast it was 41.3%; with RXF 393 renal, 18.1%; with SF-268 CNS, 51.7%. For the same compound, the growth was 7.05% (active) in the assay with SF-295 CNS, 7.63% (active) in the assay with SF-539 CNS, 76.1% with UACC-257 melanoma and 22.1% in the assay with M14 melanoma.
As to `Nc1c(C(=O)Nc2ccccn2)sc2nc3c(cc12)CCCC3`, the growth with DU-145 prostate was 72%; in the assay on K-562 leukemia, 14.1%; in the assay on MALME-3M melanoma it was 62.7%; with MDA-MB-231 breast, 66.5%; in the assay on RXF 393 renal it was 84.7%; with SF-268 CNS it was 62.4%. For the same compound, the growth in the assay on SF-295 CNS is 34%; in the assay with SF-539 CNS it was 39.3%; in the assay on UACC-257 melanoma, 67.8%; with M14 melanoma, 18%.
